# Experimental data: the supplement of paper PMC11006884
# Targets with a hit are over-represented here; the source holds about 6,500 in all. About 2% of all pairs of compound and target were hits. Unmarked numbers belong to inactive results.
# Compound: COC(=O)C#Cc1ccccc1 [methyl 3-phenylpropiolate]
# Experiment: log2 ratio of iodoacetamide-alkyne labeling of the cysteine site, DMSO over compound (competition); higher = stronger covalent engagement of the cysteine by the compound, active = 1 or more
# Settings: 500 µM; treatment time 1 h; system: HEK293T cell lysate
# Procedure, shortened: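 Reporter intensities give each cysteine's log2 competition ratio as the mean of control channels over the mean of compound channels. The samples were HEK293T lysate (2 mg/mL) given vehicle or electrophile (500 µM, 1 h, ambient temperature), then iodoacetamide alkyne (1 h), followed by click coupling to sCIP-TMT reagents, pooling, trypsin digestion overnight at 37 °C, streptavidin enrichment, acid elution, Orbitrap Eclipse LC-MS/MS with FAIMS and FragPipe quantification. Duplicate channels and three replicates were run, and cysteines quantified in only one replicate were discarded.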
# Sequence of UniProt Q00796 (Q00796 whole entry, looked up): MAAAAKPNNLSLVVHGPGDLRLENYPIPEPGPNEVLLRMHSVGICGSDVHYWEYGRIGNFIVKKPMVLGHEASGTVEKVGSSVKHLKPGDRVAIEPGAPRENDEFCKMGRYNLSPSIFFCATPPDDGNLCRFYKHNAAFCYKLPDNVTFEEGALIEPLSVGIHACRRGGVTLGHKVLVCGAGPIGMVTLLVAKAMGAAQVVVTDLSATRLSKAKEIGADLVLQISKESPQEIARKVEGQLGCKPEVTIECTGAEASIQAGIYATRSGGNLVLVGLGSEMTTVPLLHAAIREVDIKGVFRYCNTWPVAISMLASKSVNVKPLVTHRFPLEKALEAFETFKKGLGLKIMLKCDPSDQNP
# Sequence of UniProt Q5JRX3 (Q5JRX3 whole entry, looked up): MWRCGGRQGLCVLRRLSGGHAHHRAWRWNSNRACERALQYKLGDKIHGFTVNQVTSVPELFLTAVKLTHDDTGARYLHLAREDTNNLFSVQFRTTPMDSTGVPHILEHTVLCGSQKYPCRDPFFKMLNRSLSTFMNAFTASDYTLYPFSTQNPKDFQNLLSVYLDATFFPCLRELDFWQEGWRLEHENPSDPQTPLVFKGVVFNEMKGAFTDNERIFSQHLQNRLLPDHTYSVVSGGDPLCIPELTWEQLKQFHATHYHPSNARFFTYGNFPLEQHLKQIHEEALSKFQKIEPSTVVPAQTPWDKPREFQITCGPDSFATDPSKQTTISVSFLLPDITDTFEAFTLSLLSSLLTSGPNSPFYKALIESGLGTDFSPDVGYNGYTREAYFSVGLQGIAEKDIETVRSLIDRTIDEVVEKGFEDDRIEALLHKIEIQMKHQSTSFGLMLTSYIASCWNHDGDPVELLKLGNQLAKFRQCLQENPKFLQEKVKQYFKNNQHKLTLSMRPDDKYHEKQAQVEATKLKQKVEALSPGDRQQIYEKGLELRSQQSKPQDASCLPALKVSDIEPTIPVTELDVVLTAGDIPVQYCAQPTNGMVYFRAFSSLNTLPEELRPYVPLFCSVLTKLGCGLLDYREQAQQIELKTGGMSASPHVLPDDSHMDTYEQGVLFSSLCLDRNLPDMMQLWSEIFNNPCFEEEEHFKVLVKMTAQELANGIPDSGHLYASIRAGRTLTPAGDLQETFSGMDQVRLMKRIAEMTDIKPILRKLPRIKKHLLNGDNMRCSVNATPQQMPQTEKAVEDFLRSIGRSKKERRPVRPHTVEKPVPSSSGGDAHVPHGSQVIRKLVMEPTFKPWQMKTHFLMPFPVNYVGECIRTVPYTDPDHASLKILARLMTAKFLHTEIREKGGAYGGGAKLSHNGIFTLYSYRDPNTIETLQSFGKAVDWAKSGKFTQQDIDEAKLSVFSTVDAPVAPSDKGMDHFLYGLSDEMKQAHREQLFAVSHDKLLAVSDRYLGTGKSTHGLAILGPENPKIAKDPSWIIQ
# Sequence of UniProt P52948 (P52948 whole entry, looked up): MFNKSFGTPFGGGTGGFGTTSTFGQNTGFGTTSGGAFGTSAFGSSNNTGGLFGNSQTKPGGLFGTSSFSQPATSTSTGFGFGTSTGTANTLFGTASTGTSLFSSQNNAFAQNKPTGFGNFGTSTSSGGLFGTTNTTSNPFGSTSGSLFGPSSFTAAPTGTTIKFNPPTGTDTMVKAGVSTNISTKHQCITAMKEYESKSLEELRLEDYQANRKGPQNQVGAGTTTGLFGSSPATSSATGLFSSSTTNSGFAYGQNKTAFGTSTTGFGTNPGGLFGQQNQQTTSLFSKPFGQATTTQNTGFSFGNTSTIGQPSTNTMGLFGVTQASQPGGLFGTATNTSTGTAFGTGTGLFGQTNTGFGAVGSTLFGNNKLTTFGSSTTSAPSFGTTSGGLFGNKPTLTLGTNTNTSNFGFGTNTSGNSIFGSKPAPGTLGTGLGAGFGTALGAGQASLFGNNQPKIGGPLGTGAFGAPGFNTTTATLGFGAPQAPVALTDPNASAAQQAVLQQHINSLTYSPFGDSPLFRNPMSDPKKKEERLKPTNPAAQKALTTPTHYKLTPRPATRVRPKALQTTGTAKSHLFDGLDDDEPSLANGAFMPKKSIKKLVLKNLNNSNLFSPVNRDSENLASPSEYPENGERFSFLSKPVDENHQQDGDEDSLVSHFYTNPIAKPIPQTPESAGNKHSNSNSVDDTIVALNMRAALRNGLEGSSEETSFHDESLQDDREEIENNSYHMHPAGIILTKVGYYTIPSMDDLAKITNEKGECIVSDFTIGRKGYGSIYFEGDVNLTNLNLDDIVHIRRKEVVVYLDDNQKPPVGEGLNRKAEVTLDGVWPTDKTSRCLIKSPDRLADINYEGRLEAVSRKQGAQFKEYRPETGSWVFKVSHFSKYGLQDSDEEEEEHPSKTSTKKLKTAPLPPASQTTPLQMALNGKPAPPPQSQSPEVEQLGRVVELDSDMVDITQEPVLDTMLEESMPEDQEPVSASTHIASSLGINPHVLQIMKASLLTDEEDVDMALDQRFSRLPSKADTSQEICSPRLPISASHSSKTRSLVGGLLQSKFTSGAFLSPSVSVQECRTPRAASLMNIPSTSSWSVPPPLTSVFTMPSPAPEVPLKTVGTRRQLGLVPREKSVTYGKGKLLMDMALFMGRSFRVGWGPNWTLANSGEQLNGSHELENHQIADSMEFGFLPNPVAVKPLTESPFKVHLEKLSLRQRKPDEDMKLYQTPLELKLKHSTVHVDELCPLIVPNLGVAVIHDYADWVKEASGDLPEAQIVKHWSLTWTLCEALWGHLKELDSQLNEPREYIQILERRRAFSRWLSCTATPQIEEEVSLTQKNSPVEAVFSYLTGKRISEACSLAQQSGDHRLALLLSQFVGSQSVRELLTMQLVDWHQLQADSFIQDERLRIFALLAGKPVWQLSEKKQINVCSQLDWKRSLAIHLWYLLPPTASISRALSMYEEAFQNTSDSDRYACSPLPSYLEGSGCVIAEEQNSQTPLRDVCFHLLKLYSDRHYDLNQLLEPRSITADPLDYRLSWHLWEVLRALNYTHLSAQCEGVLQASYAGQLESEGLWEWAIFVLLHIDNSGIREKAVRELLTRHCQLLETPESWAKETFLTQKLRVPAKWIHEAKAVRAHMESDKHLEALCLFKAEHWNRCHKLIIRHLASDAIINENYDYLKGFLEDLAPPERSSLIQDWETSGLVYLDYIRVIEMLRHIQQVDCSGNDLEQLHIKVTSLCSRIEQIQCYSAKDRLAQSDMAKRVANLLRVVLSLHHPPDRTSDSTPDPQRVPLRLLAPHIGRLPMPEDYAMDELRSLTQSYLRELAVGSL
# Sequence of UniProt Q3KQU3 (Q3KQU3 whole entry, looked up): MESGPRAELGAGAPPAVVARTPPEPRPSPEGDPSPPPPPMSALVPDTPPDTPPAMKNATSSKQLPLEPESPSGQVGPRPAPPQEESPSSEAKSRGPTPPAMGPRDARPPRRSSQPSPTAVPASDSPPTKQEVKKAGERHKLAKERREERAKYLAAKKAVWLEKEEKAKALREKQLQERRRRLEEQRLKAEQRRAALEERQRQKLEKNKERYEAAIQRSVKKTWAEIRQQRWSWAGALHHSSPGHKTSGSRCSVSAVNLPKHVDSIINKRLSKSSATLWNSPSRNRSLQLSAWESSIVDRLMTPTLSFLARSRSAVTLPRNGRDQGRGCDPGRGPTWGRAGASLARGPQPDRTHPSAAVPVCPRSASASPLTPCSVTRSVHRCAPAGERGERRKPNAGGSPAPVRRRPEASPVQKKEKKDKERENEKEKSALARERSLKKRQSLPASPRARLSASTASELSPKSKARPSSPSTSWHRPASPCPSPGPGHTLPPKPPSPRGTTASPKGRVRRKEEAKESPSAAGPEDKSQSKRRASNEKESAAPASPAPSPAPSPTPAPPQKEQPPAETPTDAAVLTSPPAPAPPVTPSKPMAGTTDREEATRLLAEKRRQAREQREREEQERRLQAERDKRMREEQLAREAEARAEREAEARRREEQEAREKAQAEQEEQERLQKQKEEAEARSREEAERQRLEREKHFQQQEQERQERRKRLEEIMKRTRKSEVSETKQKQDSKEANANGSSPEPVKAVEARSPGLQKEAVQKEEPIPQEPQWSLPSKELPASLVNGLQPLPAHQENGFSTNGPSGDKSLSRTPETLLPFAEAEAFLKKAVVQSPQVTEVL
# Sequence of UniProt P85037 (P85037 whole entry, looked up): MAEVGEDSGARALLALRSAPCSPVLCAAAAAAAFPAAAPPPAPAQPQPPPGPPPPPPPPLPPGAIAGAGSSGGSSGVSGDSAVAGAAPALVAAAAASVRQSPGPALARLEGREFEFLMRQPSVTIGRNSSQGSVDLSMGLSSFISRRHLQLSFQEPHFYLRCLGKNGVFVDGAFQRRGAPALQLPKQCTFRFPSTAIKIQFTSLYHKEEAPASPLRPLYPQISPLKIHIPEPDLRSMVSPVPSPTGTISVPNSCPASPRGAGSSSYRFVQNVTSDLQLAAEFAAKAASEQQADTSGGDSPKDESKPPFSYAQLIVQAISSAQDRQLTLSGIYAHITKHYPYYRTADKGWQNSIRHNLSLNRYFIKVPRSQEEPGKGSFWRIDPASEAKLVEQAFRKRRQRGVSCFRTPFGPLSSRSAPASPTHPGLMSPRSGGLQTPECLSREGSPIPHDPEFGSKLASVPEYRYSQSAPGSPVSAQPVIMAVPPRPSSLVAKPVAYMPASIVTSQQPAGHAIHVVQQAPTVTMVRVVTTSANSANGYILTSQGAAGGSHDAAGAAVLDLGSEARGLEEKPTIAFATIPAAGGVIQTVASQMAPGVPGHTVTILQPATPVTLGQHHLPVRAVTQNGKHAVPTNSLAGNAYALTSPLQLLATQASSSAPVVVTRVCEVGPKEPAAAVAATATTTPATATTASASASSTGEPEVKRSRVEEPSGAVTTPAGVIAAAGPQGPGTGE
# Sequence of UniProt Q15102 (Q15102 whole entry, looked up): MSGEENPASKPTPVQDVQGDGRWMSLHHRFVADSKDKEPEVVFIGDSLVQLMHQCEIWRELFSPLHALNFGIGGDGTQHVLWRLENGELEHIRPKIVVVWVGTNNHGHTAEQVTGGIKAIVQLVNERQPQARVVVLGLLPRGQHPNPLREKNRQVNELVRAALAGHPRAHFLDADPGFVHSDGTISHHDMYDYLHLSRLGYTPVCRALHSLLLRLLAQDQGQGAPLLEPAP
row,Target,log2 ratio of iodoacetamide-alkyne labeling
1,GSTO1 C32 (UniProt P78417),2.51 (active)
2,SORD C45 (UniProt Q00796),-0.0713
3,RPL7A C174 (UniProt P62424),-0.0802
4,NUMA1 C961 (UniProt Q14980),1.55 (active)
5,ESPL1 C294 (UniProt Q14674),0.577
6,NSUN2 C184 (UniProt Q08J23),-0.0329
7,UniProt Q02930_C80,1.09 (active)
8,PAFAH1B3 C55 (UniProt Q15102),0.0597
9,MAP7D1 C373 (UniProt Q3KQU3),0.815
10,ATP2C1 C162 (UniProt P98194),0.0772
11,EXOSC7 C85 (UniProt Q15024),-0.0747
12,FOXK1 C665 (UniProt P85037),0.531
13,TRIM28 C717 (UniProt Q13263),-0.00982
14,FHL1 C191 (UniProt Q13642),-0.117
15,GAPVD1 C568 (UniProt Q14C86),0.475
16,UniProt P62244_C72,0.177
17,PCM1 C957 (UniProt Q15154),2.43 (active)
18,GTF2I C80 (UniProt P78347),0.0358
19,PITRM1 C556 (UniProt Q5JRX3),0.0671
20,NUP98 C1590 (UniProt P52948),0.601
21,PPA1 C114 (UniProt Q15181),-0.223
22,TLE3 C528 (UniProt Q04726),1.34 (active)
